Our source for the Potency and activity, negative = inhibition values is PubChem BioAssay AID1494156 (National Center for Advancing Translational Sciences (NCATS), 2020).

SMILES strings stand for the structures. Inconclusive results are not listed. Values without a mark were called inactive. The source made the active and inactive calls. Calls follow the shape of the full dose curve.

The nature of this test: VSV-G qHTS counterscreen for inhibitors of MERS-S pseudo-typed particle cell entry. The settings on record: VSV-G pseudotyped particle cell entry, luciferase counterscreen; series mostly up to 57.1 µM. Background: qHTS replaces the single test concentration by a dilution series.
`Cc1nnc(C(=O)NC(C)(C)c2nc(C(=O)NCc3ccc(F)cc3)c(O)c(=O)n2C)o1`: the Potency is 0.0038 µM (active).

As for `CCn1cc(C(=O)O)c(=O)c2cc(F)c(N3CCNC(C)C3)c(F)c21` (stereo not given), the Potency result is “inactive”.

Consider `O=C1CCc2ccc(OCCCCN3CCN(c4cccc(Cl)c4Cl)CC3)cc2N1`, for which the Potency is 13.6 µM (active).

Regarding `C[C@H]1[C@H](OC(=O)CCC(=O)O)O[C@@H]2O[C@@]3(C)CC[C@H]4[C@H](C)CC[C@@H]1[C@@]24OO3`, the Potency was 0.681 µM (active).

As for `Cc1nnc2n1-c1sc(CCc3ccc(CC(C)C)cc3)cc1C(c1ccccc1Cl)=NC2C` (stereo not given), the Potency is 24.1 µM (active).

On to `CC(=O)Oc1ccccc1C(=O)Nc1ncc([N+](=O)[O-])s1`, for which the Potency was 10.8 µM (active).

Take `CCCN1C[C@H](C)[C@@H](O)[C@](C)(O)[C@@H](CC)OC(=O)[C@H](C)[C@@H](O[C@H]2C[C@@](C)(OC)[C@@H](O)[C@H](C)O2)C(C)[C@@H](O[C@@H]2O[C@H](C)C[C@H](N(C)C)[C@H]2O)[C@](C)(O)C[C@H]1C` (stereo not given in full): the Potency result is “inactive”.

In the case of `CCCCCCOC(=O)NC(=N)c1ccc(NCc2nc3cc(C(=O)N(CCC(=O)OCC)c4ccccn4)ccc3n2C)cc1`, the Potency is 27.1 µM (active).

Turning to `CC(C)OC(=O)[C@H](C)N[P@](=O)(CO[C@H](C)Cn1cnc2c(N)ncnc21)Oc1ccccc1`, the Potency was 0.0271 µM (active).

For the molecule `CCN(CC)CCNC(=O)c1c(C)[nH]c(/C=C2\C(=O)Nc3ccc(F)cc32)c1C`, the Potency was 7.64 µM (active).

For the molecule `CC[C@@]1(O)C(=O)OCc2c1cc1n(c2=O)Cc2c-1nc1ccccc1c2/C=N/OC(C)(C)C`, the Potency is 0.0108 µM (active).

Turning to `N=C(N)c1ccc(OCCCCCOc2ccc(C(=N)N)cc2)cc1`, the Potency was 10.8 µM (active).

Consider `Cc1cn([C@H]2C[C@H](N=[N+]=[N-])[C@@H](CO)O2)c(=O)[nH]c1=O`, for which the Potency was 0.304 µM (active).

Turning to `C[C@@H](c1nc(-c2ccc(C#N)cc2)cs1)[C@](O)(Cn1cncn1)c1cc(F)ccc1F`, the Potency is 2.15 µM (active).

For `CN(C)[C@@H](CCOc1cccc2ccccc12)c1ccccc1`, the Potency is 21.5 µM (active).

As for `CC(C)C(=O)Oc1ccc(CO)cc1[C@H](CCN(C(C)C)C(C)C)c1ccccc1`, the Potency is 21.5 µM (active).

On to `COC(=O)C1=C(C)NC(C)=C(C(=O)OCC(C)C)C1c1ccccc1[N+](=O)[O-]` (stereo not given), for which the Potency was 17.1 µM (active).

In the case of `COc1c(OCCCN2CCOCC2)ccc2c3n(c(=NC(=O)c4cnc(N)nc4)nc12)CCN3`, the activity, negative = inhibition is -8.49% [at 11.2 µM].

With `O=C(Nc1ccc(Cl)cc1)Nc1ccc(Cl)c(C(F)(F)F)c1`, the Potency is 10.8 µM (active).

On to `COc1cc2nccc(Oc3ccc(NC(=O)C4(C(=O)Nc5ccc(F)cc5)CC4)cc3)c2cc1OC`, for which the Potency was 15.2 µM (active).

In the case of `CN(C)CC/C=C1\c2ccccc2Sc2ccc(Cl)cc21`, the Potency was 8.57 µM (active).

`COc1cccc2c1C(=O)c1c(O)c3c(c(O)c1C2=O)C[C@@](O)(C(=O)CO)C[C@@H]3O[C@H]1C[C@H](N)[C@@H](O)[C@H](C)O1`: the Potency is 2.41 µM (active).

Regarding `COc1ccc2cc3[n+](cc2c1OC)CCc1cc2c(cc1-3)OCO2`, the Potency was 8.57 µM (active).

For the molecule `Cc1cc(-n2c(=O)[nH]c(=O)n(C)c2=O)ccc1Oc1ccc(S(=O)(=O)C(F)(F)F)cc1`, the Potency was 9.61 µM (active).

As to `CC[C@@H]([C@H](C)O)n1ncn(-c2ccc(N3CCN(c4ccc(OC[C@@H]5CO[C@@](Cn6cncn6)(c6ccc(F)cc6F)C5)cc4)CC3)cc2)c1=O`, the Potency is 6.81 µM (active).

Turning to `CCOc1cc2ncc(C#N)c(Nc3ccc(OCc4ccccn4)c(Cl)c3)c2cc1NC(=O)/C=C/CN(C)C`, the activity, negative = inhibition is -3.61% [at 11.2 µM].

Consider `COc1cc([C@@H]2c3cc4c(cc3C(O[C@@H]3O[C@@H]5CO[C@@H](c6cccs6)OC5[C@H](O)[C@H]3O)C3COC(=O)[C@@H]32)OCO4)cc(OC)c1O` (stereo not given in full), for which the Potency is 0.192 µM (active).

In the case of `CCCCN=C(N)N=C(N)N`, the Potency entry was “inactive”.

On to `COc1cccc2c1C(=O)c1c(O)c3c(c(O)c1C2=O)C[C@@](O)(C(=O)CO)C[C@@H]3O[C@H]1C[C@H](N)[C@H](OC2CCCCO2)[C@H](C)O1` (stereo not given in full), for which the Potency entry was “inactive”.

Consider `N#CC(c1ccc(Cl)cc1)c1c(Cl)cc(-n2ncc(=O)[nH]c2=O)cc1Cl` (stereo not given), for which the Potency was 3.83 µM (active).

On to `COc1cc2c(cc1Cc1cccc(Cl)c1F)c(=O)c(C(=O)O)cn2[C@H](CO)C(C)C`, for which the Potency is 0.192 µM (active).

For `CC(CN(C)C)CN1c2ccccc2CCc2ccccc21` (stereo not given), the Potency entry is “inactive”.

Take `COC(=O)C[C@](O)(CCCC(C)(C)O)C(=O)O[C@@H]1C(OC)=C[C@]23CCCN2CCc2cc4c(cc2[C@H]13)OCO4`: the Potency was 0.482 µM (active).

Turning to `O=C(O)c1cc(O)c2c(c1)[C@H]([C@H]1c3cc(C(=O)O)cc(O)c3C(=O)c3c(O[C@@H]4O[C@H](CO)[C@@H](O)[C@H](O)[C@H]4O)cccc31)c1cccc(O[C@@H]3O[C@H](CO)[C@@H](O)[C@H](O)[C@H]3O)c1C2=O`, the Potency was 7.44 µM (active).

Regarding `Cc1c(N)nc(C(CC(N)=O)NCC(N)C(N)=O)nc1C(=O)NC(C(=O)NC(C)C(O)C(C)C(=O)NC(C(=O)NCCc1nc(-c2nc(C(=O)NCCCN[C@@H](C)c3ccccc3)cs2)cs1)C(C)O)C(O[C@@H]1O[C@@H](CO)[C@@H](O)[C@H](O)[C@@H]1O[C@H]1O[C@H](CO)[C@@H](O)[C@H](OC(N)=O)[C@@H]1O)c1cnc[nH]1` (stereo not given in full), the Potency is 0.764 µM (active).

Turning to `O=C(Nc1ccc([N+](=O)[O-])cc1Cl)c1cc(Cl)ccc1O`, the Potency was 0.607 µM (active).

Take `C/C=C(/C)C(=O)O[C@H]1C(C)=CC23C(=O)C(C=C(CO)[C@@H](O)[C@]12O)[C@H]1[C@@H](C[C@H]3C)C1(C)C` (stereo not given in full): the Potency entry was “inactive”.

`CCc1c2c(nc3ccc(OC(=O)N4CCC(N5CCCCC5)CC4)cc13)-c1cc3c(c(=O)n1C2)COC(=O)[C@]3(O)CC`: the Potency is 10.8 µM (active).

Regarding `CCCCCCCCCCCC[n+]1ccc2ccccc2c1`, the Potency was 1.52 µM (active).

For `O=C1c2c(O)ccc(O)c2C(=O)c2c(NCCNCCO)ccc(NCCNCCO)c21`, the Potency is 0.541 µM (active).
